PubChem BioAssay AID540356 (Broad Institute, 2011)
In all, about 2,500 compounds went through this assay and about 360 (14%) were called active.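 Rule for the calls: active = signal-lowering compounds whose fitted half-maximal concentration AC50 is no higher than ten times their top tested concentration; inconclusive = flat curve with 30 to 70% inhibition, or poor fit; inactive = flat within 30%, signal increase, or AC50 above limit.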 The list is a sample of the results.

Experiment: HRP/luminol detection interference without ALR, dose response, artefact control for ALR inhibitor project, biochemical, luminescence, no ALR or DTT, cherry-pick (AID 540356);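 for activity change, negative = inhibition: 0% = median of neutral control wells and -100% = median of quercitin 100 µM wells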
Settings: HRP/H2O2 luminol luminescence counterscreen; series mostly up to 10 µM; activity change, negative = inhibition: at the top concentration

Compound | AC50 | activity change, negative = inhibition
O=c1[nH]c(/C=C\c2ccccc2F)nc(O)c1[N+](=O)[O-] | – | 14.8% (inactive)
O=C(CC(=O)N/N=C/c1ccc(O)cc1)N/N=C/c1ccc(O)cc1 | 2.72 µM (active) | –
Cc1c(NS(=O)(=O)c2ccccc2)cc(Cl)c(O)c1C | – | -9.8% (inactive)
CN(C)Cc1ccccc1Sc1ccc(O)cc1O | – | -17.3% (inactive)
COc1ccc(/C=N/Nc2nc3ccccc3[nH]2)cc1OC | – | -4.23% (inactive)
Cc1ccc2nc(C)cc(N/N=C/c3ccccc3O)c2c1 | – | -1.87% (inactive)
O=C(O)CCCN1C(=O)/C(=C\c2ccc(-c3nc4ccccc4s3)o2)SC1=S | – | -3.96% (inactive)
O=C(Cn1cnc2ccccc21)N/N=C/c1ccccn1 | – | -0.451% (inactive)
COc1ccc(N2CCN(C(=O)Cc3cccs3)CC2)cc1 | – | -2.6% (inactive)
CN(C)c1ccc(NC(=O)Nc2ccc3snnc3c2)cc1 | – | -3.85% (inactive)
Cc1ccc(-c2nc(Nc3cccc(C)c3)sc2CC(=O)O)cc1 | – | -2.49% (inactive)
Cc1ccc(S(=O)(=O)Nc2ccc(O)c(Sc3ncn[nH]3)c2)cc1 | 10.4 µM (active) | –
O=C(CCN1CCN(C(c2ccccc2)c2ccccc2)CC1)N/N=C/c1ccc(O)cc1 | – | -4.67% (inactive)
CC1(C)Nc2ccccc2N(CC(=O)N2CCCCC2)C1=O | – | -0.3% (inactive)
Cc1cccc(N/N=C/c2ccc(O)c(O)c2O)c1 | – | -9.18% (inactive)
Cc1cc(C(=O)Nc2nnc(-c3ccccc3)s2)no1 | – | 4.74% (inactive)
COc1ccc(C2SCC(=O)N2c2ccc(F)cc2)cc1 (stereo unspecified) | – | 0.747% (inactive)
O=C(C1CCCN(S(=O)(=O)c2cnc[nH]2)C1)N1CCN(c2ccc(Cl)cc2)CC1 (stereo unspecified) | – | -7.06% (inactive)
C/C(=N\NC(=O)c1ccncc1)c1ccc(N(C)C)cc1 | – | -1.54% (inactive)
CN(C)c1ccc(/C=N/Nc2ccc(-n3ccnc3)nn2)cc1 | – | -5.8% (inactive)
Nc1ccc(CCc2ccc(N)cc2)cc1 | – | 2.66% (inactive)
Cc1nc(SCc2ccc(Cl)c(Cl)c2)ncc1C(=O)O | – | -2.92% (inactive)
Cn1c(=O)c2c(nc(N/N=C/c3ccncc3)n2Cc2ccccc2)n(C)c1=O | – | -3.48% (inactive)
Cc1c(/C=N\NC(=O)c2ccc(F)cc2)cnn1C | – | -0.44% (inactive)
Cc1nc(C)c(/C(O)=C\c2nc3ccc([N+](=O)[O-])cc3oc2=O)o1 | – | -6.55% (inactive)

Compound | AC50 | activity change, negative = inhibition
CCN(CCCNC(=O)CN(C)S(=O)(=O)c1cccc2nsnc12)c1cccc(C)c1 | – | -0.901% (inactive)
Cc1ccc(-c2cnc(SCCNC(=O)c3ccco3)[nH]2)cc1 | – | -8.49% (inactive)
Cc1ccc(O)c(NC(=O)CCCC(=O)O)c1 | – | 0.036% (inactive)
Oc1ccc(/C=N/N=C/c2ccc(O)cc2)cc1 | – | -5.85% (inactive)
COc1cc(-c2csc(CCn3nc(C)cc3C)n2)cc(OC)c1OC | – | -1.1% (inactive)
Cn1nc(-c2ccc(Cl)cc2)c2cc(C(=O)NCCCN3CCCC3)sc21 | – | -0.462% (inactive)
O=C1CS/C(=N/N=C/c2ccco2)N1Cc1ccc(F)cc1 | – | -1.89% (inactive)
C/C(=N\NC(=O)c1cccc(N/N=C(\C)c2ccncc2)c1)c1ccncc1 | – | -0.18% (inactive)
COc1ccc(-c2n[nH]c(=S)n2-c2ccc(C)cc2)cc1OC | – | -2.1% (inactive)
Cc1ccc(S(=O)(=O)Nc2c(C(=O)O)[nH]c3ccccc23)c(C)c1 | – | -9.26% (inactive)
COc1cc(/C(C)=N/NC(=O)Cc2c(C)[nH][nH]c2=O)ccc1O | 5.67 µM (active) | –
Nc1ncc(-c2ccccc2)c(-c2ccc(O)cc2O)n1 | – | -18.7% (inactive)
c1ccc(NNC2=NCCCCC2)cc1 | 6.06 µM (active) | –
Cc1cccc(C(=O)Nc2ccc(O)cc2)c1 | – | -13.4% (inactive)
CCN(CC)c1ccc(CN2CCCCCC2)cc1 | – | -1.83% (inactive)
O=c1ccc(-c2n[nH]c(=S)n2-c2ccc(F)c(Cl)c2)n[nH]1 | – | 2.95% (inactive)
O=C(Nc1ccc(N2CCCCC2)cc1)c1cccnc1 | – | 0.535% (inactive)
CC(=O)N1CCN(C(=S)c2ccc(N(C)C)cc2)CC1 | – | -6.25% (inactive)
CCN(CC)c1ccc(NC(=O)c2ccc(Br)o2)c(C)c1 | – | -5.68% (inactive)
O=C(O)c1ccc(CSc2nc3ccccc3o2)cc1 | – | -3.53% (inactive)
CC(=O)N1CC[n+]2c(-c3ccc(Cl)cc3)csc21 | – | -1.68% (inactive)
Nc1ccc2nc(-c3ccccc3)[nH]c2c1 | 9.02 µM (active) | –
COc1ccccc1-n1cnc2cc(NCc3ccccc3O)ccc21 | – | -0.965% (inactive)
COc1cc(/C=N/Nc2ccc([N+](=O)[O-])cn2)cc(OC)c1O | – | -0.153% (inactive)
CC(C)c1ccc(S(=O)(=O)Nc2ccc(O)c(Sc3ncn[nH]3)c2)cc1 | 9.35 µM (active) | –

Compound | AC50 | activity change, negative = inhibition
O=C(CNc1ccc2ccccc2c1)NNC1=NCCC1 | – | -0.851% (inactive)
N#CC1=C(N)n2c(s/c(=C\c3cccs3)c2=O)=C(C#N)C1c1cccs1 (stereo unspecified) | – | -4.78% (inactive)
C=CCn1c(-c2cccc([N+](=O)[O-])c2)n[nH]c1=S | – | -6.54% (inactive)
CCN(CC)c1ccc(C2CC(=O)Nc3cc(OC)c(OC)cc32)cc1 (stereo unspecified) | – | -0.735% (inactive)
COc1cc(/C=N/Nc2nc3ccccc3[nH]c2=O)ccc1O | – | -1.19% (inactive)
COc1cc(/C=N/NC(=O)CNC(=O)c2ccncc2)ccc1O | – | -3.2% (inactive)
Cc1cccc(Oc2ccc3c(c2)cc(C(=O)O)n3C)c1 | – | -1.07% (inactive)
C=CCn1c(C(C)NC(=O)c2cccc(C)c2)n[nH]c1=S (stereo unspecified) | – | -5.54% (inactive)
Oc1cc(O)cc(/C=C/c2ccc(O)c(O)c2)c1 | 5.21 µM (active) | –
CN(CCCNC(=O)c1cccc(N2CCCC2=O)c1)c1ccccc1 | – | -1.85% (inactive)
COc1ccc(OC)c(N(CC(N)=O)S(=O)(=O)c2ccc(OC)c(OC)c2)c1 | – | -1.8% (inactive)
CC(C)(C)c1ccc(Oc2ccc(NC(=O)CCCC(=O)O)cn2)cc1 | – | -11.2% (inactive)
O=C(NCCc1ccc(O)cc1)c1ccc(Cl)cc1 | – | -4.94% (inactive)
c1ccc(-c2nnc(CN3CCN(c4ccccc4)CC3)o2)cc1 | – | 1.45% (inactive)
Cc1ccsc1C=Nc1ccc(O)cc1 | – | -11.6% (inactive)
O=c1[nH]c(/C=C\c2cccc(Cl)c2)nc(O)c1[N+](=O)[O-] | – | 2.32% (inactive)
CCN(CC)c1ccc(NC(=O)c2nc3nc(C)cc(C(F)F)n3n2)cc1 | 10.3 µM (active) | –
O=c1ccsn1Cc1ccccc1 | – | -0.761% (inactive)
COC(=O)/C=C/S(=O)(=O)c1ccc(NC(C)=O)cc1 | – | -3.22% (inactive)
CNc1nnc(CSc2nc3ccccc3s2)s1 | – | -0.989% (inactive)
CCn1c(-c2cc(OC)c(OC)c(OC)c2)n[nH]c1=S | – | -10.3% (inactive)
CCN(CC)c1ccc(CNc2ccc3c(c2)ncn3CC)cc1 | – | -4.04% (inactive)
C/C(=N\Nc1nc2ccccc2[nH]1)c1ccc2c(c1)OCO2 | – | -0.401% (inactive)
Nc1cccc(/C=C/c2ccncc2)c1 | – | -4.25% (inactive)
O=C(Cn1cc(C(F)(F)F)ccc1=O)N/N=C/c1ccc(O)cc1 | – | -3.05% (inactive)

Compound | AC50 | activity change, negative = inhibition
O=C1CCCN1CCCNc1ncnc2c1[nH]c1ccc(Cl)cc12 | – | -0.822% (inactive)
CC(C)NS(=O)(=O)c1ccc2c(c1)NCC2 | – | -1.5% (inactive)
CC(=O)c1ccc(S(=O)(=O)N2CCNC(=O)C2)cc1 | – | 0.022% (inactive)
O=c1cc(-c2cccc([N+](=O)[O-])c2)[nH][nH]1 | – | -18% (inactive)
COC(=O)c1sccc1NC(=O)c1cc(C)on1 | – | 2.59% (inactive)
Cc1nc(-c2cccc(N)c2)cs1 | – | 0.082% (inactive)
COc1ccc(-c2csc(Nc3ccc(S(=O)(=O)Nc4cc(C)on4)cc3)n2)cc1 | – | -8.72% (inactive)
Cc1cc(C(=O)N2CCCC(Nc3ccc(C(C)C)cc3)C2)nn1C (stereo unspecified) | – | -3.19% (inactive)
Cc1cc(C(=O)NNc2ccc(F)cc2)no1 | – | -5.17% (inactive)
COc1ccc(/C=N/NC(=O)CCn2nc(C)cc2C)cc1O | – | -8.19% (inactive)
CCn1c(-c2ccccc2O)n[nH]c1=S | – | -2.43% (inactive)
CC(=O)Nc1ccc(S(=O)(=O)Nc2ccc(Nc3ccccc3)cc2)cc1 | – | -7.75% (inactive)
O=C(CN1C(=O)CCC1=O)NNc1ccc2ccccc2c1 | 0.0915 µM (active) | –
CSc1nc(O)c(Nc2cccc(Cl)c2)c(=O)[nH]1 | – | -7.18% (inactive)
Cc1cccc(N2CC(C(=O)Nc3ccccc3N3CCCC3)CC2=O)c1C (stereo unspecified) | – | -8.55% (inactive)
Cc1cc(N)n2ncc(-c3ccccc3)c2n1 | – | -0.253% (inactive)
COc1ccc(N2CCN(S(=O)(=O)c3cccc4cccnc34)CC2)cc1 | – | -0.663% (inactive)
COc1ccc2[nH]c(=S)[nH]c2c1 | – | -5.52% (inactive)
COc1cc(/C=N/NC(=O)c2cccc([N+](=O)[O-])c2)cc(OC)c1O | – | -11.4% (inactive)
COc1ccc(-c2n[nH]c(=S)n2Cc2ccco2)cc1 | – | -2.38% (inactive)
Cc1ccc(Nc2c(-c3ccccc3O)nc3cnccn23)cc1 | – | 0.898% (inactive)
CC(=O)N1CCN(c2ccc(NCc3cccc4ccccc34)cc2)CC1 | – | -12.5% (inactive)
CCc1[nH]nc(C(=O)N2CCCC(Nc3ccc(C(C)C)cc3)C2)c1C (stereo unspecified) | – | -2.33% (inactive)
O=[N+]([O-])c1ccc(-c2cn(-c3ccccc3F)c(=S)[nH]2)cc1 | – | -1.24% (inactive)
S=c1nc(-c2cc(Cl)cc(Cl)c2)[nH][nH]1 | – | -2.06% (inactive)

Compound | AC50 | activity change, negative = inhibition
COc1cc(/C=N/Nc2nc3ccccc3[nH]2)ccc1O | 8.83 µM (active) | –
COc1cc(/C=N\NC(=O)c2ccc(-c3ccccc3)cc2)cc(OC)c1O | – | -2.4% (inactive)
COc1cccc(OC)c1C(=O)N1CCN=C1SCc1cccnc1 | – | 0.71% (inactive)
COc1cc(/C=N/N=C2/NC(=O)C(c3ccccc3)S2)ccc1O (stereo unspecified) | – | -6.81% (inactive)
Cc1ccc(Nc2nc(-c3ccc(O)cc3O)cs2)nc1 | – | -1.74% (inactive)
S=c1[nH]nc(-c2ccco2)n1Cc1ccccc1 | – | -8.45% (inactive)
Nc1ncc(Br)cc1S(=O)(=O)NCCC(=O)N1CCN(c2ccccc2)CC1 | – | 0.555% (inactive)
O=C1NC(=O)/C(=C/c2cc3c(cc2Br)OCO3)S1 | – | -2.95% (inactive)
O=C(N/N=C/c1ccncc1)c1cccc(N/N=C/c2ccncc2)c1 | – | -0.954% (inactive)
CCN(CC)CCCN(C(=O)c1cccc(C)c1)c1nc(-c2ccc(OC)cc2)cs1 | – | -3.71% (inactive)
S=c1[nH]nc(-c2ccc(Cl)cc2)n1-c1ccc(Cl)cc1 | – | -8.06% (inactive)
O=C(NNS(=O)(=O)c1ccc(F)cc1)c1cc2ccccc2cc1O | – | -9.25% (inactive)
COc1ccc(C(=O)N2CCN=C2SCc2cccnc2)c(OC)c1 | – | -0.521% (inactive)
CNC(=O)c1cc(Nc2nnc(-c3ccc(O)cc3)c3ccccc23)ccc1OC | – | -3.44% (inactive)
COc1ccc(OC)c(C2C(C#N)=C(N)Oc3cc(N)ccc32)c1 (stereo unspecified) | – | -8.04% (inactive)
CC1C(=O)NN=C1C(=O)N/N=C\c1ccc(O)cc1O (stereo unspecified) | 8.82 µM (active) | –
Cn1c(CSCc2ccc(Cl)cc2)n[nH]c1=S | – | -3.7% (inactive)
CC(=O)NC(c1cc(Cl)c2ccccc2c1O)C(C)C (stereo unspecified) | – | -4.5% (inactive)
Cc1nc2ccc(-c3nc4ccc(N)cc4[nH]3)cc2[nH]1 | 4.68 µM (active) | –
O=c1[nH]c(/C=C\c2cccc(F)c2)nc(O)c1[N+](=O)[O-] | – | -1.32% (inactive)
COc1ccc(Nc2cccc(Cl)c2)c(C(=O)O)c1 | – | -13.4% (inactive)
